From PubChem BioAssay (Tox21)
Inconclusive results are not listed. Calls of active or inactive are those of the source. Unless noted, calls follow the shape of the dose curve; as a rule, active = well fitted curve in the direction sought with a large enough effect in the repeat runs; inconclusive = weak or mixed curves; inactive = no such curve, though single readings can be large; an effect the other way counts as inactive or inconclusive.

Tests used:
[1] = qHTS RealTime-Glo MT Cell Viability Assay in HEK293 cells - 8 hour (AID 1224887); also: top concentration of the series differs between compounds; nearly all actives have a fitted effect of over 50% in size
Summary of the method: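 HEK293 cells mixed with RealTime-Glo reagents (NanoLuc plus cell-permeant prosubstrate) at 600 cells/well, preincubated 5 h at 37 C/5% CO2, then given 23 nL compound in DMSO. Nonlytic luminescence from viable cells was read at 0, 8, 16, 24, 32 and 40 h.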

[2] = A CellTox Green Cytotoxicity Assay to monitor cytotoxicity in HEK293 cells - 16 hour (AID 1224888); also: nearly all actives have a fitted effect of over 35% in size
Summary of the method: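 HEK293 cells premixed with CellTox Green dye were seeded at 600 cells/well and left 5 h at 37 C/5% CO2 before pin transfer of 23 nL compound in DMSO. Fluorescence from dye bound to dead-cell DNA was read during 40 h treatment.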

[3] = qHTS RealTime-Glo MT Cell Viability Assay in HepG2 cells - 0 hour (AID 1224889); also: nearly all actives have a fitted effect of over 50% in size; also: potency is read from the fitted curve at half-maximal effect
Summary of the method: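 Real-time, nonlytic viability: 600 HepG2 cells/well mixed with NanoLuc enzyme plus prosubstrate; 5 h settle, compound (DMSO) added by pintool; luminescence monitored over 40 h at 37 C.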

[4] = A CellTox Green Cytotoxicity Assay to monitor cytotoxicity in HepG2 cells - 8 hour (AID 1224890); also: nearly all actives have a fitted effect of over 45% in size
Summary of the method: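 HepG2 cells were seeded together with the CellTox Green dye at 600 cells/well, left 5 h at 37 C/5% CO2, then given compounds in DMSO. Fluorescence from dye bound to dead-cell DNA was read repeatedly over 40 h of treatment at 37 C.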

[5] = qHTS assay to identify small molecule antagonists of the estrogen receptor alpha (ER-alpha) signaling pathway using the BG1 cell line in the presence of 0.1 nM 17-beta-estradiol - cell viability counter screen (AID 1259241); also: nearly all actives have a fitted effect of over 40% in size
Summary of the method: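 Estradiol-stimulated (0.1 nM) VM7Luc4E2 cells exposed to compounds 22 hr; viability measured by fluorescence of cleaved CellTiter-Fluor substrate after 30 min.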

[6] = qHTS assay to identify small molecule antagonists of the androgen receptor (AR) signaling pathway using the MDA cell line in the presence of 0.5 nM R1881 - cell viability counter screen (AID 1259242); also: nearly all actives have a fitted effect of over 45% in size
Summary of the method: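 MDA-kb2 cells (human breast carcinoma, stably carrying MMTV-luciferase reporter) were exposed to compounds with 0.5 nM R1881 (final) for 16 hr at 37C, 0% CO2; viability then read as live-cell protease fluorescence (CellTiter-Fluor, 30 min) in the same wells.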

[7] = target: Estrogen receptor (Homo sapiens) (UniProt P03372); test: qHTS assay to identify small molecule antagonists of the estrogen receptor alpha (ER-alpha) signaling pathway using the BG1 cell line in the presence of 0.1 nM 17-beta-estradiol (AID 1259244); also: nearly all actives have a fitted effect of over 50% in size
Summary of the method: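 VM7Luc4E2 cells (endogenous full-length ER-alpha, stable 4xERE-luciferase) were grown 5 days in phenol red-free medium with charcoal-stripped FBS, then exposed 22 h at 37C to compounds plus 0.1 nM (final) 17beta-estradiol; ONE-Glo luminescence read-out.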

[8] = qHTS assay to identify small molecule HDAC inhibitors (AID 1259364); also: top concentration of the series differs between compounds; nearly all actives have a fitted effect of over 45% in size
Summary of the method: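 Wild-type HCT-116 cells were plated overnight, exposed to compounds for 2 h at 37 °C, then given HDAC-Glo class I/II luminogenic reagent for 30 min at room temperature before luminescence was read.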

[9] = qHTS assay to identify small molecule phospholipidosis (PLD) inducers (AID 1259344; active = well fitted curve in the direction sought with a large enough effect; an effect the other way counts as inactive or inconclusive; also: potency is read from the fitted curve at half-maximal effect)
Summary of the method: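 Fluorescent phospholipid staining (LipidTOX Red) measured by automated microscopy in fixed HepG2 cells after 24 h treatment; nuclei counterstained with Hoechst 33342; amiodarone as reference inducer.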
% is scaled to controls: 0 for no effect and ±100 for the full control effect.

Sequence of Estrogen receptor (Homo sapiens) (P03372 whole entry, looked up): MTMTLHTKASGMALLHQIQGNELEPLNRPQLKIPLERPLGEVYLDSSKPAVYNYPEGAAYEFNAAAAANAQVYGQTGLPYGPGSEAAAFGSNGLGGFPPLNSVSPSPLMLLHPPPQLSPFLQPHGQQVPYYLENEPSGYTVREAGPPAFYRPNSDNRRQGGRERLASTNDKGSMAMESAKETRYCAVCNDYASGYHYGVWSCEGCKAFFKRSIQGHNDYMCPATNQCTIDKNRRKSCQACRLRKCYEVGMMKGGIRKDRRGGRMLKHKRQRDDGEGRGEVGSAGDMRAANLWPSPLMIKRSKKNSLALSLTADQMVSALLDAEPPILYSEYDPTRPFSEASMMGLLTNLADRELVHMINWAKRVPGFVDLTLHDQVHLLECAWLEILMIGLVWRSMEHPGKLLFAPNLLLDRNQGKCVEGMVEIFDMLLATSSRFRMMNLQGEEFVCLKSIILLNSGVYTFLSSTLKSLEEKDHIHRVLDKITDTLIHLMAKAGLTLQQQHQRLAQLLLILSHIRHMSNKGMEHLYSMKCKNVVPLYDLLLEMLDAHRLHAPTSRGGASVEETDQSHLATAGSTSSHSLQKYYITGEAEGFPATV

CC(C)(C)C(=O)CC(=O)C(C)(C)C
inactive: outcome [1] | Potency [2] | Potency [3] | Potency [4] | outcome [5] | outcome [6] | outcome [7] | Potency [8]

CC(=O)SC[C@@H](C)C(=O)N1CCC[C@H]1C(=O)N[C@@H](Cc1ccccc1)C(=O)O
active: Potency [9] 3.55 µM
inactive: outcome [1] | Potency [2] | Potency [3] | Potency [4] | outcome [5] | outcome [6] | outcome [7] | Potency [8]

CCCCC(CC)CCC(CC(C)C)OS(=O)(=O)O (stereo not given)
inactive: outcome [1] | Potency [2] | Potency [3] | Potency [4] | outcome [5] | outcome [6] | outcome [7] | Potency [9] | Potency [8]

C[Si](C)(C)O[Si](O)(O)O
inactive: outcome [1] | Potency [2] | Potency [3] | Potency [4] | outcome [5] | outcome [6] | outcome [7]

CN(C)CCc1c[nH]c2ccc(C[C@H]3COC(=O)N3)cc12
inactive: outcome [1] | Potency [2] | Potency [3] | Potency [4] | outcome [5] | outcome [6] | outcome [7] | Potency [9] | Potency [8]

CO/N=C(\C(=O)O)c1csc(NC(=O)CCl)n1
inactive: outcome [1] | Potency [2] | Potency [3] | Potency [4] | outcome [5] | outcome [6] | outcome [7]

CN1C(CCl)Nc2cc(Cl)c(S(N)(=O)=O)cc2S1(=O)=O (stereo not given)
inactive: outcome [1] | Potency [2] | Potency [3] | Potency [4] | outcome [5] | outcome [6] | outcome [7] | Potency [9] | Potency [8]

O=C(O)COc1ccc2ccccc2c1
inactive: outcome [1] | Potency [2] | Potency [3] | Potency [4] | outcome [5] | outcome [6] | outcome [7]

CN(C)c1ccncc1
inactive: outcome [1] | Potency [2] | Potency [3] | Potency [4] | outcome [5] | outcome [6] | outcome [7]

Nc1nc(Cl)cc(Cl)n1
inactive: outcome [1] | Potency [2] | Potency [3] | Potency [4] | outcome [5] | outcome [6] | outcome [7]

CC(=O)Nc1ccc(S(=O)(=O)Nc2cc(C)on2)cc1
inactive: outcome [1] | Potency [2] | Potency [3] | Potency [4] | outcome [5] | outcome [6] | outcome [7] | PLD induction [9] 3.97% [at 7.66 µM] | Potency [8]

CCN1CCN(C(=O)N[C@@H](C(=O)N[C@@H]2C(=O)N3C(C(=O)O)=C(CSc4nnnn4C)CS[C@H]23)c2ccc(O)cc2)C(=O)C1=O
inactive: outcome [1] | Potency [2] | Potency [3] | Potency [4] | outcome [5] | outcome [6] | outcome [7] | Potency [9] | Potency [8]

CN1CCN(C(=O)C2CCCCC2)CC1
inactive: outcome [1] | Potency [2] | Potency [3] | Potency [4] | outcome [5] | outcome [6] | outcome [7] | Potency [9] | Potency [8]

COc1cnc(NS(=O)(=O)c2ccc(N)cc2)nc1
inactive: outcome [1] | Potency [2] | Potency [3] | Potency [4] | outcome [5] | outcome [6] | outcome [7] | Potency [9] | Potency [8]

CC(=O)SCC(CC(=O)c1ccc(C)cc1)C(=O)O (stereo not given)
inactive: outcome [1] | Potency [2] | Potency [3] | Potency [4] | outcome [5] | outcome [6] | outcome [7] | Potency [9]

CC(CC(=O)Cl)CC(C)(C)C (stereo not given)
inactive: outcome [1] | Potency [2] | Potency [3] | Potency [4] | outcome [5] | outcome [6] | outcome [7]

CCCCN(CCCC)CCCCCCN(CCCC)CCCC
inactive: outcome [1] | Potency [2] | Potency [3] | Potency [4] | outcome [5] | outcome [6] | outcome [7]

Cc1ccc(OC(=O)CC(C)C)cc1
inactive: outcome [1] | Potency [2] | Potency [3] | Potency [4] | outcome [5] | outcome [6] | outcome [7] | Potency [8]

CC(C)(C)c1ccc(C(=O)CCCCl)cc1
inactive: outcome [1] | Potency [2] | Potency [3] | Potency [4] | outcome [5] | outcome [6] | outcome [7]

CC(=O)OCC(=O)[C@@]1(O)CC[C@H]2[C@@H]3CCC4=CC(=O)C=C[C@]4(C)[C@H]3[C@@H](O)C[C@@]21C
inactive: outcome [1] | Potency [2] | Potency [4] | outcome [5] | outcome [6] | outcome [7] | Potency [9] | Potency [8]
active: Potency [3] 10.7 µM

COC(=O)/C=C(\C)CCC=C(C)C
inactive: outcome [1] | Potency [2] | Potency [3] | Potency [4] | outcome [5] | outcome [6] | outcome [7] | Potency [8]

CN(C)CCCN(C)C
inactive: activity change, negative = cytotoxicity [1] -0.912% [at 6.97 µM] | activity change [2] -1.52% [at 6.97 µM, stronger effect = higher value] | activity change, negative = cytotoxicity [3] -4.9% [at 6.97 µM] | cytotoxicity increase [4] -9.61% [at 6.97 µM] | activity change, negative = cytotoxicity [5] -1.36% [at 8.39 µM] | viability change, negative = cytotoxic [6] 2.3% [at 8.39 µM] | activity change, negative = inhibition [7] -10.8% [at 8.39 µM] | activity change, negative = inhibition [8] 2.55% [at 8.39 µM]

C=CC(=O)OCC[N+](C)(C)C
inactive: outcome [1] | Potency [2] | Potency [3] | Potency [4] | outcome [5] | outcome [6] | outcome [7] | Potency [8]

COC(=O)c1c(C)cc(O)c(C)c1O
inactive: outcome [1] | Potency [2] | Potency [3] | Potency [4] | outcome [5] | outcome [6] | outcome [7] | Potency [8]

CNC(C)=O
inactive: outcome [1] | Potency [2] | Potency [3] | Potency [4] | outcome [5] | outcome [6] | outcome [7] | Potency [8]

N=C(N)S(=O)O
inactive: outcome [1] | Potency [2] | Potency [3] | Potency [4] | outcome [5] | outcome [6] | outcome [7] | Potency [8]

CCO[Si](CC(C)C)(OCC)OCC
inactive: outcome [1] | Potency [2] | Potency [3] | Potency [4] | outcome [5] | outcome [6] | outcome [7] | Potency [8]

CCCCCCCCCCCCCCBr
inactive: outcome [1] | Potency [2] | Potency [3] | Potency [4] | outcome [5] | outcome [6] | outcome [7] | Potency [8]
